The nature of test [1]: compounds binding Alexa647 anti-His antibody – biochemical, small-molecule microarray, 635 nm fluorescence, artefact control for SMM control protein annotation, primary screen (AID 1128).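 Note: score merges feature fluorescence with signal-to-noise for each printed compound spot.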 The note with it: higher = more signal.
The subject of test [2] is Human papillomavirus type 1a E7 protein (residues 1-88). The test is described as follows: HPV1a E7 small-molecule binders, primary screen, biochemical, small-molecule microarray, residues 1-88, 635 nm (AID 1129). The note with it: small-molecule microarray binding, fluorescence 635 nm; higher = more signal.
Test [3] deals with Focal adhesion kinase 1 (Homo sapiens) (UniProt Q05397). The test is described as follows: PTK2 protein binding on printed compound slides – biochemical, small-molecule microarray, 635/667 nm fluorescence, BSA, DTT, primary screen (AID 1130).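 Note: composite of spot emission at 667 nm and signal to noise over triplicate slides.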 Particulars: 635 nm fluorescence, higher = more signal.
Chain of Focal adhesion kinase 1 (Homo sapiens) (Q05397 whole entry, looked up): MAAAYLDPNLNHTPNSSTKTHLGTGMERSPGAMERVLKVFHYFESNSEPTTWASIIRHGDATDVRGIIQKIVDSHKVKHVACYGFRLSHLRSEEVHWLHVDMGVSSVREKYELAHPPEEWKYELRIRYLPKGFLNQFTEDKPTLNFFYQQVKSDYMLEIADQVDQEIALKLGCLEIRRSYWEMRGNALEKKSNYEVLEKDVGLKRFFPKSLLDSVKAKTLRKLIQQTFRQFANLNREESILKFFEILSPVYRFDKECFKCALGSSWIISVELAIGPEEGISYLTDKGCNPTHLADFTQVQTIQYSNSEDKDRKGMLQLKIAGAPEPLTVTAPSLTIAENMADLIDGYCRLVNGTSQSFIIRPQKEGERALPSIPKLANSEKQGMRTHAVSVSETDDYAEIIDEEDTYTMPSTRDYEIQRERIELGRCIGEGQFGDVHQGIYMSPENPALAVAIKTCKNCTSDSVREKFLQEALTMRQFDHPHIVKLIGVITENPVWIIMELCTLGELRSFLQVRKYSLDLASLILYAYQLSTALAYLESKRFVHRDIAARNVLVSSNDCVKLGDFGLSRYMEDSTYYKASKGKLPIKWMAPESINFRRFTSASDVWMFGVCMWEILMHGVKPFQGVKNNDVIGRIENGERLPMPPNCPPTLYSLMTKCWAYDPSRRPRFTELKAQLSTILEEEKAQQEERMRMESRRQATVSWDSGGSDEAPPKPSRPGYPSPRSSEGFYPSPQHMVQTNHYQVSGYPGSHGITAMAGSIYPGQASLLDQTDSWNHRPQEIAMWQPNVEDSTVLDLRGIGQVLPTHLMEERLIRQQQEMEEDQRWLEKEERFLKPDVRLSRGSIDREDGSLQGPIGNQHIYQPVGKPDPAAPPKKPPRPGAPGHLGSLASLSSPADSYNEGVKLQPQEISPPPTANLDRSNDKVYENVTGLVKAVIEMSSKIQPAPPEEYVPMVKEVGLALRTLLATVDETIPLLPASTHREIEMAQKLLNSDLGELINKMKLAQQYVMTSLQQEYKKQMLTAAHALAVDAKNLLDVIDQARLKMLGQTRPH
Test [4] has as its system Fibrinogen (Alexa647-labelled). The test is described as follows: Alexa647-fibrinogen binding to printed small molecules – biochemical, small-molecule microarray, 635/667 nm fluorescence, artefact control for SMM control-protein annotation, profiling panel (AID 1131).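 Note: z-score merges 667 nm fluorescence with per-spot signal-to-noise over triplicate slides.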 The note with it: fibrinogen-A647 binding fluorescence, higher = more signal.
Test [5] addresses Follistatin (Homo sapiens) (UniProt P19883). The test is described as follows: FST protein binding to printed compounds – biochemical, small-molecule microarray, 635/667 nm fluorescence, primary screen (AID 1132). The note with it: 635 nm fluorescence, higher = more signal.
The target in test [6] is Fibroblast growth factor 2 (Homo sapiens) (UniProt P09038). Briefly: basic fibroblast growth factor binding to printed compounds – biochemical, small-molecule microarray, 635/667 nm fluorescence, primary screen (AID 1133). Particulars: FGF2, fluorescence 635/667, higher = more signal.
Chain of Fibroblast growth factor 2 (Homo sapiens) (P09038 whole entry, looked up): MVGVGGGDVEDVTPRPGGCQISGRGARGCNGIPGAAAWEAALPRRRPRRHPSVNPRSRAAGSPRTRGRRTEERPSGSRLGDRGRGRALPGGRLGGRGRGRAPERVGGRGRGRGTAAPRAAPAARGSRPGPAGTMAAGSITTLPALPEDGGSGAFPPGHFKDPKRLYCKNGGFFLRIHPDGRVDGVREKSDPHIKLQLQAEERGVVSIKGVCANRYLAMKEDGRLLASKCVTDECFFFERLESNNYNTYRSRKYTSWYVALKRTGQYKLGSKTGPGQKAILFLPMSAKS
Test [7] in a line: JC-1 mitochondrial potential readout, lung cancer cells – cell-based, A549, JC-1 fluorescence, basal, 24 h, 100 nL, profiling panel (AID 1138).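 Note: A549 lung adenocarcinoma cells under basal conditions with no added stimulus; test concentration not given here.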 The note with it: higher = more signal.
The next test has as its system Lefty1. The test is described as follows: Lefty1 protein binding to printed compounds – biochemical, small-molecule microarray, 635/667 nm fluorescence, primary screen (AID 1139). Particulars: fluorescence 635/667, higher = more signal.
For test [8], the system named is wheat germ agglutinin (Triticum aestivum), Alexa647-labelled. Briefly: Alexa647-WGA lectin binding to printed small molecules – biochemical, small-molecule microarray, 635/667 nm fluorescence, artefact control for SMM control-protein annotation, profiling panel (AID 1140).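 Note: score merges 667 nm feature emission with signal to noise over triplicate slides.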 Particulars: WGA-A647 binding, 635 nm fluorescence, higher = more signal.
Test [9] concerns the target Luciferin 4-monooxygenase (Photinus pyralis) (UniProt P08659). Briefly: inhibition of purified Photinus pyralis luciferase – biochemical, luminescence, purified enzyme, 2006 set, primary screen (AID 1141).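 Note: cell-free assay with purified firefly luciferase at 100 ng per well in PBS; test concentration not given here.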 The note with it: purified firefly luciferase, SteadyGlo luminescence, 30 min; higher = more signal, called active from +8 up or from −8 down.
Test [10] has as its system Wnt5a (protein binding on small-molecule microarray). The test is described as follows: small molecules binding Wnt5a protein – biophysical, small-molecule microarray, 635/667 nm fluorescence, primary screen (AID 1142).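 Note: fluorescence read at 667 nm with signal to noise per printed feature.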 The note with it: 635 nm fluorescence, higher = more signal.
Test [11] can be described thus: ATP-based viability of Huh7 replicon cells – cell-based, CellTiter-Glo luminescence, basal, 48 h, cytotoxicity control for HCV replication inhibitor project, primary screen (AID 1143).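 Note: Huh7 hepatoma cells carrying a hepatitis C replication reporter with no stimulus; test concentration not given here.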 The note with it: higher = more signal, called active from +8 up or from −8 down. In general terms: In antiviral work, replicon cells carry a viral genome segment that copies itself.
The nature of test [12]: Pseudomonas biofilm growth suppression – PAO1 strain, BacTiter-Glo luminescence, LB-PBS, primary screen (AID 1144). Particulars: P. aeruginosa PAO1 biofilm, 12 h, higher = more signal.
Test [13] is described as follows: basal CRE-LacZ reporter activity in PC12 – cell-based, unstimulated, primary screen (AID 1145). The note with it: no forskolin, luminescence, 4.5 h, higher = more signal, called active from +8 up or from −8 down.
Test [14] in a line: forskolin-driven CRE-LacZ activity in PC12 – cell-based, CRE-LacZ reporter, forskolin-stimulated, primary screen (AID 1146).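 Note: PC12 cells with 6xCRE LacZ reporter stimulated by forskolin 10 µM; beta-galactosidase reporter signal reflecting CREB driven transcription.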 Particulars: luminescence, 4.5 h, higher = more signal, called active from +8 up or from −8 down.
Test [15] concerns the target Streptavidin (Streptomyces avidinii) (UniProt P22629). The test is described as follows: compounds binding control protein streptavidin – biophysical, small-molecule microarray, 635/667 nm fluorescence, artefact control for SMM compound annotation, primary screen (AID 1147).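 Note: signal reflects streptavidin binding to arrayed compounds as a control protein.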 Particulars: higher = more signal.
A short description of test [16]: probe aInhba binding on compound microarray – biochemical, small-molecule microarray, 635/667 nm fluorescence, primary screen (AID 1148).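 Note: score merges 667nm spot fluorescence with signal-to-noise for antibody binding to printed compounds.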 Particulars: higher = more signal.
The target in test [17] is Torsin-1A (Homo sapiens) (UniProt O14656). The test is described as follows: TOR1A wild-type binding on microarray – cell lysate, small-molecule microarray, lysate, 635/667 nm, primary screen (AID 1149). Particulars: COS7 hTOR1A-WT lysate, 635 nm fluorescence, higher = more signal.
Chain of Torsin-1A (Homo sapiens) (O14656 whole entry, looked up): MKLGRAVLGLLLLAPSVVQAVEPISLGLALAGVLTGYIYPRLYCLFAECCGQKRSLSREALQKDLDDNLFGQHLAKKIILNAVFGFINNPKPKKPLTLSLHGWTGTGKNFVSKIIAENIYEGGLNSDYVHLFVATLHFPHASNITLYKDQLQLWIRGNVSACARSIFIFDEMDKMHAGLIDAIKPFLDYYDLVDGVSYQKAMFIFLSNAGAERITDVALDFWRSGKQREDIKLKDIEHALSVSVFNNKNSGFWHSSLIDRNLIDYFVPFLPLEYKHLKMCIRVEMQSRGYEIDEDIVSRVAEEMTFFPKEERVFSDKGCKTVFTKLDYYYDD
Test [18] has the same target. The test is described as follows: torsin A mutant lysate binding on microarrays – cell lysate, small-molecule microarray, COS7 lysate, 635/667 nm fluorescence, primary screen (AID 1150).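 Note: score pools 667 nm emission and signal to noise measuring lysate protein binding.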 Particulars: COS7 hTOR1A mutant lysate, 635 nm fluorescence, higher = more signal.
Test [19] concerns Sonic hedgehog protein (Shh). Briefly: Sonic hedgehog microarray binding compounds – biochemical, small-molecule microarray, 635/667 nm fluorescence, primary screen (AID 1151).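 Note: Shh protein binding to compounds spotted on small-molecule microarray slides; score combines spot fluorescence intensity with signal-to-noise across triplicate slides.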 Particulars: 635 nm fluorescence, higher = more signal.

Where “and” joins values, the source holds several entries; their conditions need not be identical. Identical values can stand only once. Calls of active or inactive are those of the source. Unless noted, the rule behind the calls is not given here.

Chain of Streptavidin (Streptomyces avidinii) (P22629 whole entry, looked up): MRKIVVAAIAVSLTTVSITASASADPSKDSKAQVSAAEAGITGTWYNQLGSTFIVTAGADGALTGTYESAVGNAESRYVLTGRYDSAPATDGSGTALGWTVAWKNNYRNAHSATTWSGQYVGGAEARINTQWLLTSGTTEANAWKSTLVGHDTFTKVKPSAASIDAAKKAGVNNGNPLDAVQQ
Chain of Follistatin (Homo sapiens) (P19883 whole entry, looked up): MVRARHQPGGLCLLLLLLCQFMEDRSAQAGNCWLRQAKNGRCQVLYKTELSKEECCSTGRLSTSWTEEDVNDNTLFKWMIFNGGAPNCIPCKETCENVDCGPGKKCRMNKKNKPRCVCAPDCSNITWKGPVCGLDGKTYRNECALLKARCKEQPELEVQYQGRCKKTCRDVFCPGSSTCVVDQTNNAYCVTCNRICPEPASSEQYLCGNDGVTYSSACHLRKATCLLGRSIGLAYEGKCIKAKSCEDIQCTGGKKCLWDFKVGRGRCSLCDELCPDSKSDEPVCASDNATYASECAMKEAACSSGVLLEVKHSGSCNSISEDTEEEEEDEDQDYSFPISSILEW
Chain of Luciferin 4-monooxygenase (Photinus pyralis) (P08659 whole entry, looked up): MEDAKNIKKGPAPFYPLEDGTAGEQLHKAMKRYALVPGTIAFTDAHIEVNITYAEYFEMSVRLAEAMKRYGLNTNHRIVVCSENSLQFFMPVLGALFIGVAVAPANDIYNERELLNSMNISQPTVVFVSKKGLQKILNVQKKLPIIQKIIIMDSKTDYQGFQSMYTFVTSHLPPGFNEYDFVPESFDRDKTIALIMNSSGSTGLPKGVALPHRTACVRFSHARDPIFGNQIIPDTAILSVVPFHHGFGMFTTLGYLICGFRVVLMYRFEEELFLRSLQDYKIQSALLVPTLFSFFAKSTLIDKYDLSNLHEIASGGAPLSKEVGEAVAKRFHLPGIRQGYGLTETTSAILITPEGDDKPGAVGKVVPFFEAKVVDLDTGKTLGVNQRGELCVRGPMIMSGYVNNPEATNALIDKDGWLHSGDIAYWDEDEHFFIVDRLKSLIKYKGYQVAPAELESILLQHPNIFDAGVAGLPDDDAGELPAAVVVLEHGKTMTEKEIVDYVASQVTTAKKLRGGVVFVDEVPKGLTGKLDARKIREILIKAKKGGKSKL

On to `C=CC[C@@H](O)c1ccc(O)c(F)c1`, for which the composite z-score was -1.52 and -0.7 in test [1]; -0.762 and -1.07 in [2]; -0.0427 and -0.9 in test [3]; -0.755 and -1.22 in test [4]; -1.12 and -0.0709 in [5]; -1.42 and -0.594 in test [6]. In addition, the composite z-score with Lefty1 was -1.9 and -0.344; in test [8], 0.106 and -1.3; in test [10], -0.54 and -0.38; in [15], -1.6 and -1.65; in test [16] it was -0.327 and -0.157; with Torsin-1A (Homo sapiens) [17], -1.73 and -0.874. Also, the composite z-score is 0.565 and -0.383 in the test with Torsin-1A (Homo sapiens) [18]; -0.97 and 0.89 in test [19]. Besides, the z-score in [7] is -0.933 and 1.15; in test [9] it was -0.0615 (inactive) and -1.14 (inactive); in test [11], 0.504 (inactive) and -1.51 (inactive); in test [12], -0.222 (inactive); in test [13], -0.403 (inactive) and 0.0632 (inactive); in [14] it was 0.347 (inactive) and -1.46 (inactive).
Regarding `COC(=O)C1=C(C)N(Cc2ccccc2)[C@]23O[C@](C(=O)OC)(C(=O)N2[C@@H]1c1ccccc1)[C@@H](c1ccccc1)[C@@H]3C(=O)c1ccccc1`, the composite z-score in test [1] is -0.148 and -0.112; in test [2], 0.771 and 0.0338; in test [3], -0.0865 and -0.11; in [4], 0.502 and -0.435; in [5], -0.0105 and 0.958; in test [6] it was 0.416 and 0.847. The composite z-score in the test on Lefty1 is 0.0005 and 0.36; in test [8] it was 0.516 and -0.17; in test [10] it was 0.216 and 0.0881; in test [15] it was 0.454 and 0.377; in [16], -0.0736 and -0.119; with Torsin-1A (Homo sapiens) [17] it was 0.388 and 0.241. Also, the composite z-score with Torsin-1A (Homo sapiens) [18] was 0.392 and 0.308; in test [19], 0.229 and 0.599. Moreover, the z-score in test [7] was 0.914 and 0.835; in [9] it was -0.917 (inactive) and -0.717 (inactive); in test [11], -3.24 (inactive) and 0.14 (inactive); in [12], -0.137 (inactive); in [13], 0.751 (inactive) and 0.29 (inactive); in test [14], -1.08 (inactive) and -0.186 (inactive).
As for `COC(=O)C1=C(C)N(Cc2ccccc2)C2=C(C(C)=O)C[C@@](O)(C(=O)OC)C(=O)N2[C@@H]1c1ccccc1`, the composite z-score in [1] was 1.23 and -0.0396; in [2], 0.5 and 0.2; in test [3], 0.271 and -0.209; in test [4], -0.378 and 1.02; in test [5] it was 0.247 and 0.12; in test [6], 1.55 and 0.0618. Besides, the composite z-score with Lefty1 was 1.18 and 0.158; in test [8], -0.48 and 0.228; in [10], 0.491 and 0.0879; in test [15], -0.192 and -0.271; in test [16], 0.0212 and -0.0136; with Torsin-1A (Homo sapiens) [17], 1.39 and 0.336. The composite z-score with Torsin-1A (Homo sapiens) [18] is 1.69 and -0.0069; in [19], 1.74 and 0.806. In addition, the z-score in test [7] was 1.18 and 1.72; in test [9], -0.458 (inactive) and -1.7 (inactive); in test [11] it was -0.451 (inactive) and -1.18 (inactive); in [12], -2.16 (inactive); in test [13], 3.35 (inactive) and 4.53 (inactive); in [14], -0.711 (inactive) and -0.239 (inactive).
Turning to `CC(C)OC(=O)C=C1C[C@@H](c2ccccc2)O[C@@H](c2ccccc2)O1`, the composite z-score in [1] is 0.871 and 1.47; in test [2], 1.23 and 1.25; in test [3], 0.255 and 0.796; in [4] it was 0.977 and 0.962; in test [5] it was 1.26 and 1.31; in [6] it was 1.42 and 1.02. Further, the composite z-score was 1.11 and 1.31 with Lefty1; 0.824 and 1.3 in [8]; 0.706 and 0.731 in test [10]; 1.35 and 1.85 in test [15]; 0.122 and 0.234 in test [16]; 1.55 and 1.19 with Torsin-1A (Homo sapiens) [17]. In addition, the composite z-score was 1.57 and 1.46 with Torsin-1A (Homo sapiens) [18]; 1.67 and 0.885 in [19]. The z-score was 1.55 and 0.229 in test [7]; 0.992 (inactive) and -0.692 (inactive) in [9]; -1.4 (inactive) and -2.03 (inactive) in test [11]; -0.804 (inactive) and -1.18 (inactive) in [12]; 0.836 (inactive) and -0.0879 (inactive) in [13]; -0.127 (inactive) and 3.16 (inactive) in test [14].

The record behind these values is PubChem BioAssay.
